# Source: PubChem BioAssay (NCI)
# About 83,000 compounds went through this panel and 20% of them were active in at least one assay; those are over-represented in the sample as a whole.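 Plates (96-well) were seeded with cells, treated with compound at one concentration, and incubated for 48 hours before percent growth was determined.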 A number with no mark means an inactive call. Active and inactive are the calls of the source. The calls were made as follows: active = growth percent below 10; inactive = the rest.
# Assays:
# Assay in all cases: NCI-60 one-dose screen, 48 h (100 = growth as untreated, 0 = no growth, -100 = all killed)
# Conditions in all cases: 10 µM unless noted
# SK-MEL-2 melanoma = tested on: SK-MEL-2 melanoma
# EKVX NSCLC = tested on: EKVX NSCLC
# SN12C renal = tested on: SN12C renal
# UO-31 renal = tested on: UO-31 renal
# TK-10 renal = tested on: TK-10 renal
# ACHN renal = tested on: ACHN renal
# CAKI-1 renal = tested on: CAKI-1 renal
# A498 renal = tested on: A498 renal
# CCRF-CEM leukemia = tested on: CCRF-CEM leukemia
# MOLT-4 leukemia = tested on: MOLT-4 leukemia
SMILES,growth (SK-MEL-2 melanoma),growth (EKVX NSCLC),growth (SN12C renal),growth (UO-31 renal),growth (TK-10 renal),growth (ACHN renal),growth (CAKI-1 renal),growth (A498 renal),growth (CCRF-CEM leukemia),growth (MOLT-4 leukemia)
CC[C@H](Nc1nc(N)nc(C2CC2)c1C#N)c1nc2cccc(NCc3ccc(C(=O)NO)cc3)c2c(=O)n1-c1ccccc1,26.2%,0.322% (active),9.34% (active),-80% (active),5.55% (active),-21% (active),-44.5% (active),-8.64% (active),8.87% (active),2.13% (active)
COc1cc(C)cc2oc3oc(=O)c(-c4csc(-c5cc6ccccc6oc5=O)n4)cc3c(=O)c12,124%,107%,102%,88.6%,121%,104%,96.1%,107%,105%,108%
CCOC(=O)c1ccc(N(CCC(=O)O)C(C)=O)cc1,105%,130%,107%,79%,105%,112%,101%,104%,98.3%,104%
CCCCOc1ncnc2nc[nH]c12,104%,112%,102%,99.7%,101%,101%,106%,97%,113%,91.9%
Oc1ccc(CCCCCCc2ccc(O)cc2)cc1,89.2%,74.5%,69.6%,25.6%,84.9%,-4.64% (active),16.8%,103%,18.5%,106%
CCN1CCN(Cc2ccc(NC(=O)c3nc4ccc5[nH]ncc5c4c4c3CCCC4)cc2C(F)(F)F)CC1,92%,74.3%,-75.6% (active),-91.8% (active),-33.7% (active),-97.1% (active),-11.7% (active),93.2%,3.68% (active),-28.9% (active)
CC1CN(CCCOC(=O)Nc2ccc(Cl)cc2)CCN1C(C)(C)C (stereo not given),112%,96.9%,113%,82.9%,99.8%,133%,89.8%,95.2%,90.3%,103%
CN1CCN(Cc2ccc(NC(=O)c3ccc(C#N)c(C#Cc4cnc(N)c5ncccc45)c3)cc2C(F)(F)F)CC1,72.4%,96.6%,86.3%,-81.8% (active),76.9%,-56.4% (active),94.1%,89.5%,27%,59.6%
CCNC(=S)N(Cc1ccccc1)Cc1ccccc1,98.6%,93.1%,103%,74.6%,106%,96.3%,93.5%,116%,132%,82.4%
Nc1ccc(C(OC(=O)c2cc3ccccc3c(Cc3c(O)c(C(=O)OC(c4ccc(N)cc4)(c4ccc(N)cc4)c4ccc(N)cc4)cc4ccccc34)c2O)(c2ccc(N)cc2)c2ccc(N)cc2)cc1,-17.2% (active),-5.75% (active),-2.33% (active),29%,44.6%,47.5%,11.3%,-3.31% (active),21.6%,21%
COc1cc2nccc(Oc3ccc(NC(=O)C4(C(=O)Nc5ccc(F)cc5)CC4)cc3)c2cc1OC(=O)c1ccc(N)cc1,31.3%,25.7%,27.6%,9.18% (active),72.2%,39.5%,20.9%,64%,27.8%,3.73% (active)
OC(c1cc2c(Cl)cc(Cl)cc2c2cc(C(F)(F)F)ccc12)C1CCCCN1 (stereo not given),-65.3% (active),-51.8% (active),-79.1% (active),-87.6% (active),-87.7% (active),-78.6% (active),-62.5% (active),0.166% (active),-54.7% (active),-62.6% (active)
O=C(c1ccccc1)N(CCCCl)C(=O)N(CCCCl)C(=O)c1ccccc1,103%,81%,94.6%,73.4%,96.8%,90.9%,74.9%,79.5%,99.7%,84.4%
